Screening data from PubChem.
IP6K1 inhibitor: inhibitors of human IP6K1 | Q92551 | IP6K1 kinase, ADP-Glo luminescence, 2 h; hits give low values | activity change, % (series mostly up to about 58 µM) | 140,000 tested, 0.81% active; in the data active means activity change below about -25%; further: on the % scale 0 is the no-effect control and ±100 the full control effect
Target sequence (Q92551 whole entry, looked up): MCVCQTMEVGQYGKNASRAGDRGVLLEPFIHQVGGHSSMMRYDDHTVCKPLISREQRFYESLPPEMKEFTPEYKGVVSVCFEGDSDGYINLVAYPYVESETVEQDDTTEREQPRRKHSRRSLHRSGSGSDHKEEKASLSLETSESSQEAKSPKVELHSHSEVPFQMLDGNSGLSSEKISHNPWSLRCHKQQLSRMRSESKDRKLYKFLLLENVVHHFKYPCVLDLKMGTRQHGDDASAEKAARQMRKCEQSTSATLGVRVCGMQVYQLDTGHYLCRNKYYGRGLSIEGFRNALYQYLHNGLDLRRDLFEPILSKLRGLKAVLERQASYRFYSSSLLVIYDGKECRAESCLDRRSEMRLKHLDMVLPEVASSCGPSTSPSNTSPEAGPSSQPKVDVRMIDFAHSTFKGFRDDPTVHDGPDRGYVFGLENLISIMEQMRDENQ
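ADP-Glo luminescence measures ADP made by human IP6K1 during a 2 h RT reaction with ATP/IP6 (mix at 1.3 mM/130 uM); top library doses 57.5 and 19.1 uM final.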
KDM5B inh: KDM5B demethylase inhibition; Q9UGL1; KDM5B demethylase, FDH-coupled NADH fluorescence (FDH is formaldehyde dehydrogenase); Potency, µM (titrated, usually from 57.7 µM), usual class: inhibitors; 220,000 tested, 2.6% active; further: potency means the concentration at half of the fitted maximal effect; 0% is about no effect; nearly all actives have a fitted effect of over 70% in size
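Measured: NADH fluorescence change, 30 min, RT. System: KDM5BΔAP 200 nM final, H3K4me3 peptide, α-KG, Fe(II), ascorbate, NAD⁺ plus FDH, pH 7.5 HEPES. Compounds: titrated, 10 min pre-incubation with enzyme.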
SNCA expr inhib: reduces expression of the alpha-synuclein gene. HEK-293 SNCA-luciferase knock-in, luminescence, 24 h. Potency, µM (titrated, usually from 57.2 µM), without a hit: at the highest dose activity change, negative = inhibition, usual class: inhibitors. 140,000 tested, 0.17% active. AID 1671194;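 further: potency means the concentration at half of the fitted maximal effect; plate controls were DMSO cells for no effect and cell-free wells for full effect; nearly all actives have a fitted effect of over 45% in size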
HEK293 viab: cell viability loss counter-screen; 150,000 tested, 0.12% active; AID 1671193; Potency, µM (top dose mostly 57.1 µM), without a hit: at the highest dose activity change, negative = cytotoxicity, usual class: cytotoxic; HEK-293-SNCA-luc viability, GF-AFC fluorescence, 24 h;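 further: potency means the concentration at half of the fitted maximal effect; 0% = DMSO-treated cells and -100% = medium-only wells without cells; nearly all actives have a fitted effect of over 30% in size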
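HEK-293-SNCA-luc cells (1500/well) plated 24 h, then exposed 24 h to a dilution series; GF-AFC added 30 min at 37C, fluorescence 405/540 nm; normalised to medium-only and DMSO wells, Hill fit.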
Starred values were filed as active, the others as inactive; i = inactive; ? = inconclusive; nt = not tested or not shown; ! = repeats disagree; [ ] = dose if it differs, or a comment. Compounds with a hit are over-represented: about 2.8% of the library has one in this group of screens. Unless noted, the call rests on the fitted dose curve; in most records, active means well fitted curve in the direction sought with a large enough effect; inconclusive means small, poorly fitted or top-dose-only effect, or another doubt; inactive means no such curve, though single readings can be large; an effect the other way counts as inactive or inconclusive.

SMILES	IP6K1 inhibitor	KDM5B inh	SNCA expr inhib	HEK293 viab
COCCNC(=O)[C@H]1C[C@H](Oc2ccccc2)CN1C(=O)c1cccs1	11	i	-21%	-7%
Cc1ccc(NC(=O)c2cc3c(N(C)Cc4ccccc4)nc(C)cn3n2)c(F)c1	15	10µM*	-14%	9%
COc1cccc(-c2cc(-c3ccc(=O)[nH]c3)c3cncn3c2)c1	-15	?	-26%[87.6 µM]	6%[87.6 µM]
COc1ccc(Cl)cc1NC(=O)CCC1CCCN(c2ccc(C(F)(F)F)cn2)C1 (stereo unspecified)	8	28µM*	-19%	0%
Cc1nn2c(c1-c1ccccc1OCc1ccccc1)N(Cc1ccccc1)CCC2	23	?	?	?
CC(NC(=O)c1[nH]c2ccccc2c1Cl)c1ccc(F)c(F)c1 (stereo unspecified)	nt	i	nt	nt
Cc1cc(C(=O)CSc2nnc(C(C)Oc3ccc(F)cc3)o2)c(C)n1C1CC1 (stereo unspecified)	nt	i	nt	nt
Cc1nnc2ccc(N3CCC(NC(=O)NC(C)C)CC3)nn12	-10	nt	nt	nt
O=C(CN1CCN(c2ccc(F)cc2)CC1)Nc1ncc2c(n1)CCCC2=O	nt	i	nt	nt
CCOc1ccc(NC(=O)C#Cc2ccccc2)cc1	nt	i	nt	nt
COc1ccc2[nH]c(C(=O)N3C[C@@H](C(N)=O)[C@H](c4n[nH]c(C)n4)C3)cc2c1	3	28µM*	12%	-21%
COc1ccc(-c2ccnc3nc(C4CCC4)nn23)cc1OC	6	?	32%	5%
O=C(Nc1ccc(S(=O)(=O)N(Cc2ccccc2)c2ccccc2)cc1)c1ccc(F)cc1	-28*	i[11.5 µM]	20%	3%
O=C(CCC1CCN(c2cc(NC3CC3)ncn2)CC1)NCCN1CCCCC1	16	i	?	-8%
Cc1cc2c(-c3ccccc3F)nc(-c3c(C)noc3C)cc2[nH]1	-12	35µM*	61%[87.6 µM]	-11%[87.6 µM]
Cc1cc(-c2nccc3c(=O)cc(N4CCOCC4)oc23)ccn1	-3	?	42%[87.6 µM]	4%[87.6 µM]
Cc1ccccc1C(=O)N1CC2(Cc3ccccc3N([S+](C)(=O)[O-])C2)C1	-9	25µM*	-9%	11%
N#Cc1cccc(CN2CCC3(CC2)CN(c2ncccn2)CC3CO)c1 (stereo unspecified)	18	28µM*	-6%	-6%
COc1cccc(-c2ccc3c(n2)CNC(=O)CO3)c1	11	32µM*	132%[87.6 µM]	3%[87.6 µM]
COCCNC(=O)c1nc(-c2ccc(F)cc2)c2ccccn12	18	40µM*	31%[87.6 µM]	-6%[87.6 µM]
Cc1ccc(CC(=O)NCc2nnc3c(-c4nc(C(C)C)no4)cccn23)cc1	13	?	-8%	3%
O=C1NCCN2CC3(CCN(C(=O)c4ccco4)CC3)CC12 (stereo unspecified)	-10	28µM*	-9%	0%
COc1ccc2c(c1)CCN=C2C[C@H]1CN(C(=O)CC(C)(C)C)CC[C@H]1CC(=O)O	17	28µM*	22%[87.6 µM]	11%[87.6 µM]
COC(=O)c1ccccc1NC(=O)O[C@@H]1CO[C@H]2[C@@H]1OC[C@@H]2Nc1nccc(-c2ccc3c(c2)OCO3)n1	1	28µM*	-21%	-10%
COc1ccc(Cc2nc3nccc(-c4ccc(OC)cc4)n3n2)cc1	2	14µM*	32%	3%
SMILES	IP6K1 inhibitor	KDM5B inh	SNCA expr inhib	HEK293 viab
Cn1ccc2c(C(=O)NCc3cccnc3)nc(-c3ccc(F)cc3)cc21	-2	i	4%[87.6 µM]	-6%[87.6 µM]
O=C(COc1ccc(Cl)cc1)N1CCC2(CC1)N(c1ccccc1)C(=O)CS2(=O)=O	5	nt	-2%	7%
Cc1noc(C)c1-c1nc(N2CCN(C)CC2)c2ccccc2n1	nt	nt	7%	-23%
COc1ccc(-c2nn(-c3ccc(C)cc3C)c(OC(C)=O)c2-c2ccc(NC(C)=O)cc2)c(OC)c1	1	32µM*	6%	16%
CCn1c(CO)nnc1C1CC(NC(=O)c2cnc3sccn3c2=O)C1 (stereo unspecified)	0	28µM*	1%	-1%
COc1cccc(-c2ccnc3nc(C4CCC4)nn23)c1	-10	28µM*	2%	2%
O=C(CCc1ccnc(N2CCOCC2)c1)NCCN1CCc2ccccc2C1	15	25µM*	-13%	-19%
Cc1ccccc1-c1cc(C(=O)NCc2cccnc2)c2c(c1)N(C)CCO2	-18	35µM*	?	-18%[87.6 µM]
CC(=O)Nc1cc(-c2cc(C(=O)NCc3cc(C)on3)c3c(c2)N(C)CCO3)ccn1	-22	i	3%[87.6 µM]	-15%[87.6 µM]
CN(C)c1cccc(C(=O)NCC2CCN(c3cc(-c4ccccc4)[nH]n3)CC2)c1	17	25µM*	85%	-1%
COC(=O)c1ccc(OC(=O)CC23CC4CC(CC(C4)C2)C3)cc1	nt	i	nt	nt
N#Cc1nc(-c2ccc(COc3ccc4ccccc4c3)o2)oc1N1CCC(C(N)=O)CC1	nt	i	nt	nt
Cc1nc(CN2Cc3nc(Nc4ccc(C(F)(F)F)cc4)ccc3OCC2=O)cs1	-6	35µM*	-34%[87.6 µM]	?
CCS(=O)(=O)c1ncc(Cl)c(C(=O)Nc2ccc(S(=O)(=O)N(C)c3ccccc3)cc2)n1	-21	?	2.8µM*	10µM*
CN(C)S(=O)(=O)N1CCC(C(=O)Nc2ccc(Oc3cccnc3)cc2)CC1	14	i	-25%	-5%
Cc1ccc2c(C(=O)NC3CCN(C)CC3)cc(NC(=O)C3CCC3)cc2n1	4	22µM*	-6%	-1%
CC(=O)Nc1ccc2nnc(-c3ccc(C(=O)N4CCCCCC4)cc3)n2c1	-6	14µM*	2%	-7%
Cc1cc(CNC(=O)c2cc(-c3ccncc3)cc3c2OCCN3C)no1	-13	?	12%[87.6 µM]	-10%[87.6 µM]
N#Cc1cccc(-c2cn3c(n2)N(C(=O)c2ccncc2)CCC3)c1	0	20µM*	1%	2%
COc1nccnc1NC1CCN(C(=O)NC2CCCCC2)CC1	-1	32µM*	18%	-7%
CC(C)Cc1cc(CC2(NCc3ccc(N(C)C)cc3)COC2)no1	1	i	-5%[87.6 µM]	3%[87.6 µM]
COc1ccc(C(=O)N2CCCN(c3nnc4ccc(Cl)cn34)CC2)cn1	13	22µM*	22%	-12%
Cc1cccc(C)c1Nc1c(-c2ccccc2O)nc2cnccn12	nt	i	nt	nt
COCCCNc1nc2c(S(=O)(=O)c3ccccc3)nnn2c2ccccc12	3	79µM*	-4%	1%
Cc1cn2nc(-c3nc(C4CCCN(C(=O)c5ccc(C)s5)C4)no3)cc2c(=O)[nH]1 (stereo unspecified)	-16	28µM*	42%	-2%
COc1ccc(OCC2(C)COc3ccc(C(=O)NC4CCC(O)CC4)cc3N2)cc1 (stereo unspecified)	-15	32µM*	?	?
O=C1COc2ccc(-c3ccc4c(c3)OCO4)nc2CN1Cc1ccc(F)cc1	-1	35µM*	-5%[87.6 µM]	-9%[87.6 µM]
COc1ccc2nc3n(c2c1)[C@@H](CNS(=O)(=O)c1ccc(F)cc1)COC3	-2	i	-1%[87.6 µM]	-1%[87.6 µM]
